The source made the active and inactive calls. The calls were made as follows: active = hit-call score of the fitted dose curve at least 0.9, where 1 is the maximum; inactive = score below 0.9.
Assays:
Details in all cases: mRNA level, 48 h; actives raise or lower the signal
MYC, MYC (gene 4609) = test: LTEA_HepaRG_MYC: Life Technologies and Expression Analysis (LTEA) Assay for MYC using HepaRG (AID 2283518)
In short: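 HepaRG, ~100,000 cells/well, collagen I; 48 h plating; serum-free induction medium; 48 h dosing, duplicate, 100 uM top, half-log, 0.5% DMSO; total RNA → qRT-PCR MYC; gain/loss fit vs DMSO.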

[1] = read-out: matrix metalloproteinase-3 (MMP3), MMP3 (gene 4314); test: LTEA_HepaRG_MMP3: Life Technologies and Expression Analysis (LTEA) Assay for matrix metalloproteinase-3 (MMP3) using HepaRG (AID 2283519)
In short: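 qRT-PCR read-out of MMP3 mRNA (normalised to three housekeeping genes) in HepaRG liver cells after 48 h chemical exposure; 8-point half-log series, top 100 uM, 0.5% DMSO vehicle. Bidirectional curve fitting against DMSO baseline.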

[2] = read-out: Paternally Expressed 10 (PEG10), PEG10 (gene 23089); test: LTEA_HepaRG_PEG10: Life Technologies and Expression Analysis (LTEA) Assay for Paternally Expressed 10 (PEG10) using HepaRG (AID 2283520);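 as to AC50: differentiated HepaRG human liver cells in serum-free induction medium with 0.5% DMSO; PEG10 transcript by qRT-PCR normalised to ACTB GAPDH and POLR2A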
In short: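 PEG10 transcript measured by Fluidigm qRT-PCR, normalized to three housekeeping genes, in HepaRG cells treated 48 h (highest 100 uM, half-log steps, 0.5% DMSO vehicle). Cells plated 48 h before switching to serum-free induction medium.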

[3] = read-out: Protein phosphatase 2A (PPP2R4), PTPA (gene 5524); test: LTEA_HepaRG_PPP2R4: Life Technologies and Expression Analysis (LTEA) Assay for Protein phosphatase 2A (PPP2R4) using HepaRG (AID 2283522)
In short: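 Expression was quantified by Fluidigm qRT-PCR normalised to three housekeeping genes after 48 h treatment. Human HepaRG cells received an 8-point series from 100 µM downward by half-logs, in duplicate with 0.5% DMSO vehicle and 1 mM phenobarbital as induction control.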

[4] = read-out: Phosphatase and tensin (PTEN), PTEN (gene 5728); test: LTEA_HepaRG_PTEN: Life Technologies and Expression Analysis (LTEA) Assay for Phosphatase and tensin (PTEN) using HepaRG (AID 2283523)
In short: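 HepaRG, 48 h exposure, 8-pt half-log series from 100 uM top, 0.5% DMSO vehicle, duplicates. Readout: Fluidigm qRT-PCR of PTEN transcript; housekeeping normalization (ACTB, GAPDH, POLR2A). Gain or loss fitted relative to DMSO baseline.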

[5] = read-out: solute carrier (SLC22A1), SLC22A1 (gene 6580); test: LTEA_HepaRG_SLC22A1: Life Technologies and Expression Analysis (LTEA) Assay for solute carrier (SLC22A1) using HepaRG (AID 2283524)
In short: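 qRT-PCR readout (TaqMan, Fluidigm arrays) of SLC22A1 transcript, normalized to three housekeeping genes; bidirectional curve fit relative to 0.5% DMSO vehicle. Differentiated human HepaRG cells, 48 h chemical exposure, top concentration 100 uM, half-log steps, eight points.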

[6] = read-out: Pyruvate Dehydrogenase Kinase 4 (PDK4), PDK4 (gene 5166); test: LTEA_HepaRG_PDK4: Life Technologies and Expression Analysis (LTEA) Assay for Pyruvate Dehydrogenase Kinase 4 (PDK4) using HepaRG (AID 2283525)
In short: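 HepaRG (human liver line), 48 h chemical exposure, 8-pt half-log CRC top 100 uM, 0.5% DMSO vehicle, duplicates. Readout: TaqMan qRT-PCR of PDK4 mRNA, housekeeping-normalized; gain/loss fit relative to DMSO baseline.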

[7] = read-out: NAD(P)H dehydrogenase [quinone] 1 (NQO1), NQO1 (gene 1728); test: LTEA_HepaRG_NQO1: Life Technologies and Expression Analysis (LTEA) Assay for NAD(P)H dehydrogenase [quinone] 1 (NQO1) using HepaRG (AID 2283526)
In short: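 NQO1 transcript induction or loss measured by TaqMan qRT-PCR, referenced to three housekeeping genes and fitted bidirectionally against 0.5% DMSO. HepaRG cultures exposed 48 h, duplicate, eight-point half-log series, top 100 uM.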

[8] = read-out: Nuclear factor erythroid 2-related factor 2 (Homo sapiens) (UniProt Q16236); test: LTEA_HepaRG_NFE2L2: Life Technologies and Expression Analysis (LTEA) Assay for Nuclear factor erythroid 2-related factor 2 (NFE2L2) Transcription Factor using HepaRG (AID 2283527)
In short: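 HepaRG, 48 h dosing, 8-pt half-log series from 100 uM in 0.5% DMSO, duplicates. Read-out: NFE2L2 mRNA by qRT-PCR (ACTB/GAPDH/POLR2A normalization). Bidirectional curve fit vs DMSO baseline.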

[9] = read-out: Signal transducer and activator of transcription 3 (Homo sapiens) (UniProt P40763); test: LTEA_HepaRG_STAT3: Life Technologies and Expression Analysis (LTEA) Assay for Signal transducer and activator of transcription (STAT3) using HepaRG (AID 2283529)
In short: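 HepaRG, 48 h exposure, 8-pt half-log series (top 100 uM), 0.5% DMSO vehicle, duplicates. Readout: STAT3 transcript by Fluidigm qRT-PCR, housekeeping-normalized; bidirectional fit vs DMSO baseline.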

[10] = read-out: solute carrier (SLCO1B1), SLCO1B1 (gene 10599); test: LTEA_HepaRG_SLCO1B1: Life Technologies and Expression Analysis (LTEA) Assay for solute carrier (SLCO1B1) using HepaRG (AID 2283530)
In short: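 HepaRG, serum-free induction medium, 48 h dosing, 8-pt half-log from 100 uM, 0.5% DMSO vehicle, duplicates. Readout: SLCO1B1 mRNA, qRT-PCR, ACTB/GAPDH/POLR2A normalization; up or down fit vs DMSO.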

[11] = read-out: sulfotransferase 2A1 (SULT2A1), SULT2A1 (gene 6822); test: LTEA_HepaRG_SULT2A1: Life Technologies and Expression Analysis (LTEA) Assay for sulfotransferase 2A1 (SULT2A1) using HepaRG (AID 2283531)
In short: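 Transcript levels of SULT2A1, quantified by qRT-PCR and normalized to three housekeeping genes, serve as the readout. Human HepaRG cultures receive test chemicals for 48 h at up to 100 uM in half-log steps, with 0.5% DMSO vehicle.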

[12] = read-out: Transforming Growth Factor (TGFA), TGFA (gene 7039); test: LTEA_HepaRG_TGFA: Life Technologies and Expression Analysis (LTEA) Assay for Transforming Growth Factor (TGFA) using HepaRG (AID 2283532)
In short: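 qRT-PCR read-out of TGFA transcript, normalized to three housekeeping genes, fitted bidirectionally against 0.5% DMSO baseline. Human HepaRG cultures received chemicals for 48 h at eight half-log concentrations, top 100 uM.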

[13] = read-out: Transforming Growth Factor (TGFB1), TGFB1 (gene 7040); test: LTEA_HepaRG_TGFB1: Life Technologies and Expression Analysis (LTEA) Assay for Transforming Growth Factor (TGFB1) Transporter using HepaRG (AID 2283533)
In short: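 HepaRG, 48 h post-plating, switched to serum-free induction medium; chemicals 100 uM top, half-log, 8 pts, 0.5% DMSO, dup; 48 h exposure; RNA → Fluidigm TaqMan qRT-PCR; norm ACTB/GAPDH/POLR2A; bidirectional fit vs DMSO.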

TIMP1, TIMP1 (gene 7076) = test: LTEA_HepaRG_TIMP1: Life Technologies and Expression Analysis (LTEA) Assay for TIMP1 using HepaRG (AID 2283534)
In short: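 Readout is TIMP1 mRNA level measured by qRT-PCR and normalized to three housekeeping genes. Human HepaRG cells were treated for 48 h in duplicate at eight concentrations up to 100 uM (0.5% DMSO); gain or loss fitted against DMSO.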

[14] = read-out: Tumor necrosis factor receptor 1 (TNFRSF1A), TNFRSF1A (gene 7132); test: LTEA_HepaRG_TNFRSF1A: Life Technologies and Expression Analysis (LTEA) Assay for Tumor necrosis factor receptor 1 (TNFRSF1A) using HepaRG (AID 2283535)
In short: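 Read-out is TNFRSF1A transcript level by TaqMan qRT-PCR, normalized to three housekeeping genes, scored as gain or loss of signal versus 0.5% DMSO. Human HepaRG cells received test chemicals for 48 h at up to 100 uM (half-log series).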

[15] = read-out: Thyroid Hormone Responsive (THRSP), THRSP (gene 7069); test: LTEA_HepaRG_THRSP: Life Technologies and Expression Analysis (LTEA) Assay for Thyroid Hormone Responsive (THRSP) using HepaRG (AID 2283536)
In short: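 qRT-PCR read-out (Fluidigm TaqMan), housekeeping-normalized (ACTB/GAPDH/POLR2A). HepaRG, 48 h chemical exposure, 8-pt half-log series from 100 uM in 0.5% DMSO, duplicates. Bidirectional curve fit vs 0.5% DMSO baseline.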

[16] = read-out: Cellular tumor antigen p53 (Homo sapiens) (UniProt P04637); test: LTEA_HepaRG_TP53: Life Technologies and Expression Analysis (LTEA) Assay for Tumor Protein P53 (TP53) using HepaRG (AID 2283537)
In short: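 TP53 transcript measured by qRT-PCR, normalized to three housekeeping genes, after 48 h treatment of human HepaRG cultures with chemicals from 100 uM downward in half-log steps (0.5% DMSO vehicle, serum-free induction medium). Up- or down-regulation fitted against DMSO.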

[17] = read-out: Nuclear factor NF-kappa-B p105 subunit (Homo sapiens) (UniProt P19838); test: LTEA_HepaRG_NFKB1: Life Technologies and Expression Analysis (LTEA) Assay for Nuclear Factor Kappa B Subunit 1 (NFKB1) using HepaRG (AID 2283521);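 also: differentiated human HepaRG liver cells in serum-free induction medium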
In short: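 NFKB1 transcript was measured by TaqMan qRT-PCR on Fluidigm arrays, normalised to three housekeeping genes and fitted in both directions against 0.5% DMSO. HepaRG cells were dosed in duplicate for 48 h in serum-free induction medium, eight half-log steps from 100 uM.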

[18] = read-out: succinate dehydrogenase complex iron sulfur subunit B (SDHB), SDHB (gene 6390); test: LTEA_HepaRG_SDHB: Life Technologies and Expression Analysis (LTEA) Assay for succinate dehydrogenase complex iron sulfur subunit B (SDHB) using HepaRG (AID 2283528)
In short: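 SDHB transcript level read by TaqMan qRT-PCR, housekeeping-normalised (ACTB, GAPDH, POLR2A), after 48 h chemical treatment of plated HepaRG cells; eight concentrations top 100 uM, half-log steps, 0.5% DMSO, duplicates; fitted both directions against DMSO.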

Measured: AC50

Chain of Signal transducer and activator of transcription 3 (Homo sapiens) (P40763 whole entry, looked up): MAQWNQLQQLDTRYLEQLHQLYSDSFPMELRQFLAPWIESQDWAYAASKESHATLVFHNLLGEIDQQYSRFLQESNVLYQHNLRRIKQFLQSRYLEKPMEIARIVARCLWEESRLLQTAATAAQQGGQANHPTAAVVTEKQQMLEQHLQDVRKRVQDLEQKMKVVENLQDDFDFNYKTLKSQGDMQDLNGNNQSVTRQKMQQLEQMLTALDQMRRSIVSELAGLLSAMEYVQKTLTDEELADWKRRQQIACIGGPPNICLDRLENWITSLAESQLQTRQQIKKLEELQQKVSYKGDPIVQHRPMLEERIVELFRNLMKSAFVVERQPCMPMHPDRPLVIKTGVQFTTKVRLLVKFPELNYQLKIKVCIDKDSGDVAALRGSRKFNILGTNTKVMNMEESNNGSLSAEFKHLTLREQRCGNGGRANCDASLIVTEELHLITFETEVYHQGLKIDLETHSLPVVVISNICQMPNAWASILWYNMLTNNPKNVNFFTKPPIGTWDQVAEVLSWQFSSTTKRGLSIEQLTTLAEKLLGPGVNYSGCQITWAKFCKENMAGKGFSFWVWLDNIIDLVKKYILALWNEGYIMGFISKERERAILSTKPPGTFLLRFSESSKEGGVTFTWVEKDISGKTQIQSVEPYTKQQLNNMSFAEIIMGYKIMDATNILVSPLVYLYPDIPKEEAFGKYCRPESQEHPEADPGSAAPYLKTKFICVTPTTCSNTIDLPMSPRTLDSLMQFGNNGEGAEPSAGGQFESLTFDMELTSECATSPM
Chain of Cellular tumor antigen p53 (Homo sapiens) (P04637 whole entry, looked up): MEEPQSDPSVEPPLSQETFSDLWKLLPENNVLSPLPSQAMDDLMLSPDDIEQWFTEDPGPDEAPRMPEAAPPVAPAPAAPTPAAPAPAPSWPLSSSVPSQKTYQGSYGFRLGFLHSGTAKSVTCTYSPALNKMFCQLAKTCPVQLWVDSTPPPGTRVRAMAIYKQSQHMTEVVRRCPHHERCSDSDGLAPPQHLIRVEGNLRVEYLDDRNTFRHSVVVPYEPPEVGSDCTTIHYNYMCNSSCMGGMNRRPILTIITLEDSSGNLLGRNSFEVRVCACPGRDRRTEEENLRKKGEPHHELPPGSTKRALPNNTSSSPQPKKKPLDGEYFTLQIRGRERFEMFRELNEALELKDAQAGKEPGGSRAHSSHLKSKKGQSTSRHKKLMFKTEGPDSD
Chain of Nuclear factor erythroid 2-related factor 2 (Homo sapiens) (Q16236 whole entry, looked up): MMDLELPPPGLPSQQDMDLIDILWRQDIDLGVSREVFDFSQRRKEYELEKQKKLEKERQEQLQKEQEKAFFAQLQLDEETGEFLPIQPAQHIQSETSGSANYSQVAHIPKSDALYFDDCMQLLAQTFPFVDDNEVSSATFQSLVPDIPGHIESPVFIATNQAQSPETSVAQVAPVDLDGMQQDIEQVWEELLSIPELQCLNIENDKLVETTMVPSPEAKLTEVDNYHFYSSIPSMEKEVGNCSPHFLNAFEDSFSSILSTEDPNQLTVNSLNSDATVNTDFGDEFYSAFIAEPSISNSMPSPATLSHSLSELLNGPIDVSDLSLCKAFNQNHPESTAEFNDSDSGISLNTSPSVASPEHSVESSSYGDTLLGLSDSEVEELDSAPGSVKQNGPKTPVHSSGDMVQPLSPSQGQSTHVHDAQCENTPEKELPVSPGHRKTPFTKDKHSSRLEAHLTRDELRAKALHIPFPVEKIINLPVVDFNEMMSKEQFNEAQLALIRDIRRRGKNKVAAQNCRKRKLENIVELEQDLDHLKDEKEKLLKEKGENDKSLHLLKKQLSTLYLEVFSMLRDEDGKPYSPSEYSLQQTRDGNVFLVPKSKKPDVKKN
Chain of Nuclear factor NF-kappa-B p105 subunit (Homo sapiens) (P19838 whole entry, looked up): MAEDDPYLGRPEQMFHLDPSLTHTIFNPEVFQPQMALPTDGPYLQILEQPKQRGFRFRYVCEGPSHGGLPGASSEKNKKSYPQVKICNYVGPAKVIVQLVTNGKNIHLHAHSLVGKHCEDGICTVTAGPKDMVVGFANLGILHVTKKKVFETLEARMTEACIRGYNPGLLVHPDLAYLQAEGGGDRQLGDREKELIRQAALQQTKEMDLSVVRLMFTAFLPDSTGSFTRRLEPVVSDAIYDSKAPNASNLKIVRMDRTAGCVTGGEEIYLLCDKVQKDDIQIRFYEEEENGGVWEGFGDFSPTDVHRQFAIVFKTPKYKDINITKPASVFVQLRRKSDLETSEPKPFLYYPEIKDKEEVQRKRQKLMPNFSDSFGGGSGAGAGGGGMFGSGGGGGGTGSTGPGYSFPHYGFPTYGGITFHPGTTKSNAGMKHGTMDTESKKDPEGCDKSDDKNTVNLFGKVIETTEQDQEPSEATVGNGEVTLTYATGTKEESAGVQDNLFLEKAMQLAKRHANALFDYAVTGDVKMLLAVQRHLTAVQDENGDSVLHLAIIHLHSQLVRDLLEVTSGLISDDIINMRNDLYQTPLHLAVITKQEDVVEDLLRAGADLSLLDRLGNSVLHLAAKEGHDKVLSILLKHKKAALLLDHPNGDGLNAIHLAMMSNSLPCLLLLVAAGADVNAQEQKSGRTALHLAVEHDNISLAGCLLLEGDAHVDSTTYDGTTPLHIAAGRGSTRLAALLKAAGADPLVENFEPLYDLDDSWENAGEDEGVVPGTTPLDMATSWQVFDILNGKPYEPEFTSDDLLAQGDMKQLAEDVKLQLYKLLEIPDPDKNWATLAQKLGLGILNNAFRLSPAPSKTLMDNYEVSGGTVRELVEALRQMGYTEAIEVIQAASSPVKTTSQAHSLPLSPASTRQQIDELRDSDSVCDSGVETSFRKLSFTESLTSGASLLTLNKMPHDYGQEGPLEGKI

CCCOC(=O)NCCCN(C)C
not listed: [17] | [18]
inactive: all other assays above

CC(C)(C)[C@@H](O)[C@@H](Cc1ccc(Cl)cc1)n1cncn1
active: [15] 32.7 µM
not listed: [1] | [5] | [10] | [18]
inactive: all other assays above

CCN(CC)C(=O)c1cccc(C)c1
active: [9] 4.39 µM
not listed: [5] | [16] | [17] | [18]
inactive: all other assays above

OB(O)O
not listed: [5] | [17] | [18]
inactive: all other assays above

CC1(C)C(C=C(Cl)Cl)C1C(=O)OCc1cccc(Oc2ccccc2)c1 (stereo not given)
not listed: [5] | [17]
inactive: all other assays above

CCOC(=O)COc1cc(-n2ncc(C(F)(F)F)c(C)c2=O)c(F)cc1Cl
not listed: [17] | [18]
inactive: all other assays above

C#C[C@]1(O)CC[C@H]2[C@@H]3CCC4=CC(=O)CC[C@@H]4[C@H]3CC[C@@]21CC
active: [2] 2.38 µM | [6] 442 nM | [10] 32.5 nM | [15] 0.0275 µM
not listed: [5] | TIMP1, TIMP1 (gene 7076) | [18]
inactive: all other assays above
